{
  "source": "PubChem BioAssay AID1508642",
  "about": "(National Center for Advancing Translational Sciences (NCATS), 2021)",
  "note": "Screen size: about 43,000 compounds; about 200 (0.47%) were called active. Roughly 12% stayed inconclusive and do not appear here. Many of the other results were omitted from the sample, so actives are more common in it than they were. A number with no mark means an inactive call. Calls follow the shape of the dose curve; as a rule, active = well fitted cell-killing curve with a large enough effect; inconclusive = small, poorly fitted or top-dose-only effect, or effect the other way; inactive = flat fitted curve, though single readings scatter. % is scaled to controls: 0 for no effect and ±100 for the full control effect; potency is read from the fitted curve at half-maximal effect.",
  "data": [
    {"assay": "Cell viability qHTS assay in S16 Pmp22-F2sN cells; also: nearly all actives have a fitted effect of over 65% in size", "conditions": "S16 Pmp22-F2sN Schwann cells (luciferase reporters placed in the Pmp22 gene) viability, CellTiter-Glo, 24 h; series mostly up to 57.5 µM; activity change, negative = cytotoxicity: at the top concentration", "text": "Assay Provider: Jim Inglese Ph.D. National Center for Advancing Translational Science, National Institutes of Health, Rockville, MD CMT is a heterogeneous group of neurological disorders that affect approximately 1 in 2,500 people. In particular, the most common form of CMT, CMT1A is genetically linked to the duplication of the PMP22 gene which leads to Schwann cell overexpression, thus manifesting itself as a typical case of dose-sensitive diseases. To identify small molecule compounds that can mediate the expression of PMP22 we developed a phenotypic assay screening strategy by utilizing genome editing techniques to construct Schwann cell lines containing novel reporter technology to monitor the transcriptional or translational regulation of PMP22. For high sensitivity we use a bioluminescent reporter system embedded in the 3' UTR of the PMP22 gene (S16(c9) Pmp22-F2sN) to identify compounds that inhibit gene expression. […] We can further discriminate the effect of all transcriptionally active molecules on PMP22 translation or stability with an assay that incorporates a short NLuc peptide (HiBiT) at the C-terminus of expressed PMP22 (S16(f8) PMP22-HiBiT) allowing alpha complementation and luminescence detection of membrane-associated PMP22 protein. These assays were screened against the NCATS Sytravon Library Collection. Miniaturization of these assays to 1536-well plate format for quantitative high throughput screening (qHTS) yielded rich data sets immediately from the qHTS assay (S16(c9) Pmp22-F2sN), when compared with data from a cell viability assay (Cell TiterGlo) to identify compounds that decreased the output signals through cellular toxicity to streamline the selection process of actives for subsequent characterization using the HiBiT assay (S16(f8) PMP22-HiBiT).\nCell viability assay in S16 Pmp22-F2sN cells PROTOCOL TABLE (format as described by Inglese J, Shamu CE and Guy RK. 2007) SEQUENCE No. (e.g., 1, 2, 3, etc.); […] (e.g., Cells, Incubation, Reagent, etc.); VALUE and DESCRIPTION. 1. Cells. Add 500-1,000 cells in 4 uL in growth media (DMEM High Glucose, No Phenol Red media + 10% heat-inactivated FBS + 1% Pen/Strep supplemented media) per well into Greiner 1536-well white/solid bottom high base, TC-treated plates. 2. Compounds. Library compounds and controls added at 23nL per well, transferred by Pin Tool. 3. Incubation. Incubate plates at 37C, 5% CO2, 95% RH for 24 h. 4. Reagent. Add 3uL CellTiter-Glo per well of Greiner 1536-well plates. 5. Incubation. Incubate plates at room temperature for 15 min., protect from light. 6. Detector. FLuc luminescence measured using CCD-based camera (Viewlux). NOTES (numbers refer to Sequence numbers above; values are from representative experiments) 6. Luminescence Read: Clear filter; Exposure = 1 sec, Gain = High, Speed = Slow, Binning = 2X REFERENCES: 1. Inglese J, Shamu CE and Guy RK, Reporting data from high throughput screening of small molecule libraries, Nature Chemical Biology, 2007, 3(8): 438-441. doi.org/10.1038/nchembio0807-438 2. Yasgar A, Shinn P, Jadhav A, Auld DS, Michael S, Zheng W, Austin CP, Inglese J and Simeonov A, Compound Management for Quantitative High-Throughput Screening. J. Assoc. Lab. Auto., 2008, 13: 79-89. doi: 10.1016/j.jala.2007.12.004", "units": {"activity change, negative = cytotoxicity": "%"}, "values": [
      {"smiles": "COc1cccc2cc(-c3nc(Cl)c4c5c(sc4n3)CC(C)CC5)c(=O)oc12", "note": "(configuration not stated)", "activity change, negative = cytotoxicity": 6.33},
      {"smiles": "Cc1ccc(CSc2oc(-c3cccs3)nc2S(=O)(=O)c2ccc(C)cc2)cc1", "activity change, negative = cytotoxicity": 17.9},
      {"smiles": "CC(NC(=O)CCc1cn(Cc2ccccc2Cl)c2ccccc12)c1ccccc1", "note": "(configuration not stated)", "activity change, negative = cytotoxicity": -3.26},
      {"smiles": "COc1cc(CNC(=O)c2cc3n(n2)CCCN(Cc2cccc(F)c2)C3=O)cc(OC)c1OC", "activity change, negative = cytotoxicity": 4.68},
      {"smiles": "Cc1ccc(O)c(NC(=O)CCS(=O)(=O)c2nc(-c3ccc4c(c3)OCO4)cc(C(F)(F)F)n2)c1", "activity change, negative = cytotoxicity": 0.975},
      {"smiles": "COC(=O)c1ccc(NC(=O)CSc2n[nH]c(-c3ccccc3)n2)cc1", "activity change, negative = cytotoxicity": 13.3},
      {"smiles": "Cn1c(=O)[nH]c(=O)c2c1nc(NCCc1ccccc1)n2Cc1ccc(F)cc1", "activity change, negative = cytotoxicity": -27.5},
      {"smiles": "Cc1cccc(-n2ccnc2SCC(=O)Nc2cccc3ccccc23)c1C", "activity change, negative = cytotoxicity": -23},
      {"smiles": "O=C(COc1ccccc1)OCc1cc(=O)n2nc(-c3cccs3)sc2n1", "activity change, negative = cytotoxicity": 0.234},
      {"smiles": "CCOc1ccc(CNC(=O)c2cc(-c3ccc(Cl)s3)nc3ccccc23)cc1", "activity change, negative = cytotoxicity": 8.53},
      {"smiles": "COc1cc(OC)cc(C(=O)Nc2c(C(=O)Nc3ccc(F)cc3)oc3ccccc23)c1", "activity change, negative = cytotoxicity": -0.156},
      {"smiles": "CCCNC(=O)C1CCN(c2nc3ccc(C)cc3[nH]2)CC1", "activity change, negative = cytotoxicity": 12.1},
      {"smiles": "COc1cn(CC(=O)Nc2cccc(C)c2C)c(CN2CCCCC2)cc1=O", "activity change, negative = cytotoxicity": -2.31},
      {"smiles": "COc1ccc(CN2CCc3nc(Nc4ccccc4)ncc3C2)c(OC)c1OC", "activity change, negative = cytotoxicity": -0.963},
      {"smiles": "COc1ccc(Cl)cc1NC(=O)CCn1c(=O)c2cccn2c2ccccc21", "activity change, negative = cytotoxicity": 8.71},
      {"smiles": "COc1cccc(CNC(=O)c2ccc3c(c2)N(Cc2ccc(C(F)(F)F)cc2)C(=O)c2ccccc2S3)c1OC", "activity change, negative = cytotoxicity": -5.25},
      {"smiles": "CC(C)Cn1c(-c2ccc(S(=O)(=O)N3CCOCC3)cc2)csc1=Nc1cc(Cl)ccc1Cl", "activity change, negative = cytotoxicity": 1.99},
      {"smiles": "CCCc1cc(=O)n2[nH]c(NCc3ccc(CC)cc3)nc2n1", "activity change, negative = cytotoxicity": -6.76},
      {"smiles": "CCOc1ccc(N(Cc2ccccc2)C(=O)c2nc(SCC)ncc2Cl)cc1", "activity change, negative = cytotoxicity": -13.1},
      {"smiles": "CC(=O)N1CCCc2cc(S(=O)(=O)N3CCCC(C(=O)N4CCN(c5cccc(Cl)c5)CC4)C3)ccc21", "note": "(configuration not stated)", "Potency": "25.1 µM (active)"},
      {"smiles": "COc1ccc(Cl)cc1NC(=O)c1sc2nc3c(cc2c1N)CN(C)CC3", "activity change, negative = cytotoxicity": 19.1},
      {"smiles": "COc1ccc2c(c1)c(=O)c(C(=O)c1ccccc1)cn2CC(=O)Nc1ccc2c(c1)OCCO2", "activity change, negative = cytotoxicity": -17.2},
      {"smiles": "Cc1c(NS(=O)(=O)c2ccc(Cl)cc2)c(=O)n(-c2ccccc2)n1C", "activity change, negative = cytotoxicity": 3.6},
      {"smiles": "CCc1nn(CC(=O)N2CCN(c3ccc(Cl)cc3)CC2)c(=O)c2cc3occc3n12", "activity change, negative = cytotoxicity": 1.57},
      {"smiles": "Cc1cccc(NC(=O)CSc2nc3c([nH]c4ccccc43)c(=O)n2-c2cc(C)cc(C)c2)c1", "activity change, negative = cytotoxicity": 7.62},
      {"smiles": "COc1ccccc1NC(=O)c1sc2nc(C)c(C(=O)Nc3ccc(Cl)cc3)c(-c3ccc(Br)cc3)c2c1N", "Potency": "14.1 µM (active)"},
      {"smiles": "CC(=O)Nc1cccc(NC(=O)CSc2nccn2Cc2ccc3c(c2)OCO3)c1", "activity change, negative = cytotoxicity": 5.54},
      {"smiles": "COc1cccc(C(=O)NCc2ccc3c(c2)CCN3C(=O)c2ccncc2)c1", "activity change, negative = cytotoxicity": -2.11},
      {"smiles": "CCN(CCCNC(=O)Cn1ncc2c3ccccc3n(C)c2c1=O)Cc1ccccc1", "activity change, negative = cytotoxicity": 3.84},
      {"smiles": "COc1ccc(N2CCN(c3nc(-c4ccccc4F)nc4ccccc34)CC2)cc1", "activity change, negative = cytotoxicity": -1.56},
      {"smiles": "Cc1cccc(OCC(=O)N(Cc2ccc(C(C)C)cc2)Cc2ccco2)c1C", "activity change, negative = cytotoxicity": -22},
      {"smiles": "O=C(CSc1oc(-c2ccc(F)cc2)nc1S(=O)(=O)c1ccc(Br)cc1)NC1CCCCC1", "activity change, negative = cytotoxicity": 2.8},
      {"smiles": "COc1ccc(-c2onc(C)c2C)cc1S(=O)(=O)NCc1cccs1", "activity change, negative = cytotoxicity": -12.4},
      {"smiles": "CC(C)Oc1ccc(CNC(=O)C2CCN(c3nc4ccccc4n(C)c3=O)CC2)cc1", "activity change, negative = cytotoxicity": 8.64},
      {"smiles": "CCNS(=O)(=O)c1ccc(NC(=O)CSc2nc(-c3ccco3)cc(C(F)(F)F)n2)cc1", "activity change, negative = cytotoxicity": -17.6},
      {"smiles": "Cc1c(-c2cccc(NC(=O)C(C)(C)C)c2)nc2ncccn12", "activity change, negative = cytotoxicity": 9.29},
      {"smiles": "O=C(Cn1ncn2nc(-c3cccs3)cc2c1=O)NCc1cccc(Br)c1", "activity change, negative = cytotoxicity": -7.84},
      {"smiles": "Cc1ccc(-c2nc(Cn3c(=O)cc(-c4ccccc4)c4c(C)nn(C)c43)c(C)o2)cc1", "activity change, negative = cytotoxicity": 0.847},
      {"smiles": "CCOCCn1ccc2c(OCC(=O)NCc3ccc(C)cc3)cccc2c1=O", "activity change, negative = cytotoxicity": -27.9},
      {"smiles": "CCN(Cc1ccccc1)S(=O)(=O)c1ccc2c(c1)CCCN2C(C)=O", "activity change, negative = cytotoxicity": -7.49},
      {"smiles": "CCCNC(=O)CCC(=O)N1Cc2ccccc2Oc2ncccc21", "activity change, negative = cytotoxicity": 0.274},
      {"smiles": "CCOc1ccc(-c2cc3nc(C4CCN(C(=O)OC(C)(C)C)CC4)c(C(=O)Nc4ccc(C(=O)OC)cc4)cn3n2)cc1", "activity change, negative = cytotoxicity": 4},
      {"smiles": "Cc1cccc2c1-c1sc(C(=O)Nc3ccc(F)cc3F)cc1CO2", "activity change, negative = cytotoxicity": 4.55},
      {"smiles": "Cc1c(CNC2CCCCC2)c(C(=O)O)c(C)n1Cc1cccc(Cl)c1", "activity change, negative = cytotoxicity": 22.4},
      {"smiles": "Cc1ccc(-c2nc(S(=O)(=O)c3ccc(C)cc3)c(N3CCCCCC3)o2)cc1", "activity change, negative = cytotoxicity": -18.3},
      {"smiles": "COc1ccc(CC(=O)NCCc2sc3nc(-c4ccc(OC)cc4)nn3c2C)cc1", "activity change, negative = cytotoxicity": -14.4},
      {"smiles": "O=C(NCC12CC3CC(CC(C3)C1)C2)c1cc2nc(-c3ccccc3)cc(C(F)(F)F)n2n1", "activity change, negative = cytotoxicity": 14.3}
    ]}
  ]
}
